In PubChem BioAssay AID2380 (Sanford-Burnham Center for Chemical Genomics, 2010):
The whole screen tested about 330,000 compounds, of which about 960 (0.29%) were called active. This is one part of a sample in which actives are shown more often than they occur. A number with no mark means an inactive call.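 Rule for the calls: active = compounds whose signal lies at least 3.5 SD above the mean of all wells on their plate; inactive = the rest.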

assay: small molecules increasing insulinoma cell replication – ATP luminescence, uHTS, primary screen (AID 2380); conditions: MIN6 cells proliferation, ATPlite luminescence, 48 h; at 10 µM; active compounds read high; 100% = growth in 10% serum; cells starved in 0.2% serum;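 note: 0% = DMSO-treated cells in low-serum medium and 100% = 10% serum control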

SMILES | proliferation
CNc1[nH]ncc1[N+](=O)[O-] | 3.19%
Cn1c(=O)c2c(ncn2CC(COCc2ccccc2Cl)OCc2ccccc2Cl)n(C)c1=O (stereo not drawn) | -1.81%
COc1ccc(N(CC(=O)Nc2cc(OC)cc(OC)c2)S(=O)(=O)c2c(C)n[nH]c2C)cc1 | -2.27%
CCCCn1c(N)c(N(CC)C(=O)/C=C/c2ccco2)c(=O)[nH]c1=O | -1.59%
Cc1cc(=O)oc2cc(OCC3CC(c4ccccc4Cl)=NO3)ccc12 (stereo not drawn) | -5.28%
O=C(NCCCN1CCCCC1)C1CCCN(c2ncnc3c2nc2n3CCCCC2)C1 (stereo not drawn) | -1.13%
O=C(Cc1c(F)cccc1Cl)N1CCN(C(=O)c2ccco2)CC1 | -0.41%
Cc1ccc2c(c1)N(S(=O)(=O)c1cc(-c3cc(C)no3)ccc1C)CCO2 | -6.66%
O=C1c2ccccc2S(=O)(=O)c2cc(N3CCN(c4ccccn4)CC3)ccc21 | 12.1% (active)
COc1cccc(N=c2oc3c(C)ncc(CO)c3cc2C(N)=O)c1 | -0.09%
Cc1csc(NC(=S)Nc2cccc(Cl)c2)n1 | -2.77%
CC1CN(C(=O)CCC(=O)NCc2cccnc2)c2ccccc2O1 (stereo not drawn) | -2.56%
C=CCn1c(=O)c(C(=O)NCc2ccc3c(c2)OCO3)c(O)c2ccccc21 | -5.37%
Cc1c(C(=O)NCCN(C)C)oc2ccc(S(=O)(=O)N3CCCC3)cc12 | 0%
CC(C)(C)N(Cc1ccccc1)C(=O)c1ccncc1 | -4.48%
N#Cc1cccc(CN2CCC(=O)N(CCO)CC2)c1 | -4.43%
CC(C)Cc1oc(C(=O)O)cc1CN | -3.33%
CCC(C)NC(=O)/C=C/c1ccc(S(=O)(=O)NCc2ccco2)cc1 (stereo not drawn) | -2.61%
C=CCOC(=O)C1=C(C)OC(N)=C(C#N)C1c1ccc(F)cc1 (stereo not drawn) | -0.46%
CN1CCN(c2ccc(CNS(=O)(=O)c3cccc(F)c3)cc2)CC1 | -0.97%
Cc1cc(NC(=O)c2ccco2)c(=O)n(Cc2c(F)cccc2Cl)c1 | 6.29% (active)

SMILES | proliferation
COc1ccc2c(c1)C(=C(C#N)C#N)C(=O)N2CCc1ccccc1 | -3.84%
CCOC(=O)C1=C(CC)OC(N)=C(C#N)C1c1ccc(F)cc1F (stereo not drawn) | 9.9% (active)
CSc1cccc(NC(=O)CN2C(=O)COc3ccc(S(=O)(=O)N4CCOCC4)cc32)c1 | -3.64%
Cc1ccc(S(=O)(=O)N2CCCCC2)cc1C(=O)N1CCN(CCO)CC1 | 12.6% (active)
Cc1nn(C(C)C(=O)NCCC2=CCCCC2)c(=O)c2nn(-c3ccccc3)c(C)c12 (stereo not drawn) | 11.7% (active)
CCCOC1CCCN(Cc2cn(C)nc2-c2ccccc2F)C1 (stereo not drawn) | 1.33%
CCOC(=O)C(C)n1nc(-c2ccccc2)c2ccccc2c1=O (stereo not drawn) | 4.32%
Cc1cc(NC(=O)CSc2nc3ccccc3n2CC(C)C)no1 | 7.98% (active)
COc1ccc(N(CC(=O)N2CCOCC2)S(=O)(=O)c2ccccc2)cc1Cl | -0.37%
O=C(NN=Cc1ccc(N2CCOCC2)cc1)c1cc2ccccc2cc1O | -1.83%
O=C(C1CCN(C2CCN(Cc3cccc4c3OCO4)CC2)CC1)N1CCOCC1 | 1.29%
COc1cc(N=Cc2c(O)c3ccccc3oc2=O)c(OC)cc1Cl | 0.34%
COc1ccc(-n2nnnc2CNC(=O)c2ccc3ccccc3c2)cc1 | -1.98%
c1ccc(C[C@H]2CNCCN2CCC23CC4CC(CC(C4)C2)C3)cc1 | -8%
COc1ccc(Cl)cc1S(=O)(=O)Nc1cccc(C(=O)O)c1 | -0.59%
O=C(O)CC(SCC(=O)Nc1ccc(Br)cc1)C(=O)O (stereo not drawn) | -0.34%
CCOC(=O)C1(Cc2ccccc2C)CCCN(C(=O)CCc2c(C)noc2C)C1 (stereo not drawn) | 0.64%
COc1ccc(CCn2c(=N)c(C(=O)NCC3CCCO3)cc3c(=O)n4cccc(C)c4nc32)cc1OC (stereo not drawn) | -3.69%
Fc1ccc(CNCc2ccc(Br)cc2)cc1 | 5.1% (active)
C=CCn1nc(-c2ccccc2)c2c(C)onc2c1=O | 2.27%
CC(=O)NC(C)(C)C1CC=C(C)/C(=N\O)C1 (stereo not drawn) | -0.3%

SMILES | proliferation
CC(=O)c1cnc(-c2ccccc2)s1 | 8.82% (active)
Cc1noc(COc2ccccc2OCc2onc(C)c2Cl)c1Cl | -3.09%
CC1(C)O[C@@H]2[C@H](O1)[C@@H](CO)O[C@H]2n1c(N2CCCCC2)nc2c(N)ncnc21 | 1.62%
CN1C(=O)[C@H]2[C@@H](C3CC3)N3C(=O)CN(Cc4ccccc4)C(=O)[C@@]3(C)[C@H]2C1=O | 3.27%
Cc1ccc2c(c1)N(C(=O)CCC(=O)NCc1cccnc1)CCO2 | 1.08%
Cc1ccc(S(=O)(=O)N2CCN(C(=O)c3ccccc3-c3nc4ccccc4s3)CC2)c(C)c1 | -1.73%
COC(=O)Cn1nc(-c2ccccc2)c2cc(Cl)ccc21 | -1.48%
COc1cccc(NC(=O)C2CCCN(c3ncnc4c3nc3n4CCCCC3)C2)c1 (stereo not drawn) | 5.62%
O=C(COC(=O)c1ccccc1)Nc1cccc(S(=O)(=O)N2CCOCC2)c1 | 1.39%
Cc1ccc(NC(=O)c2cccs2)cc1S(=O)(=O)N(C)C | 0.43%
CCOC(=O)Nc1sc(C(=O)N(C)C)c(C)c1C(=O)OCC | 7.91% (active)
CN(C(=O)CSc1nnc(-c2n[nH]c3ccccc23)o1)c1ccccc1 | 0.29%
CCC1(CC)NC(=O)N(CC(=O)OCC(=O)Nc2ccc(C(F)(F)F)cc2)C1=O | -0.99%
C[C@@H](Nc1nc(-c2ccccc2)nc2c1oc1ccccc12)C(=O)O | -1.21%
CC(C)c1nnc(NC(=O)COC(=O)/C=C/c2ccc([N+](=O)[O-])cc2)s1 | 0.53%
O=C(c1ccc2c(c1)C(=O)N(c1ccc(Cl)cc1)C2=O)N1CCN(c2ccccn2)CC1 | 2.75%
Cc1cccc2c1-c1sc(C(=O)NCCCN3CCc4ccccc4C3)cc1CO2 | -7.36%
COc1ccc(CNC(=O)C(C)n2nc(C)c3c(C)n(-c4ccccc4)nc3c2=O)c(OC)c1 (stereo not drawn) | 0.39%
COC(=O)c1ccc(C(NC(=O)OCc2ccccc2)/C(C)=C/[C@@H](C)C(=O)NCc2ccc(OC)c(OC)c2)cc1 (stereo partly drawn) | -1.99%
COc1ccccc1N=C(C)C1=C(O)COC1=O | -1.39%
Cn1nc(-c2ccccc2)c2cc([N+](=O)[O-])ccc21 | 8.71% (active)
